About 480 (23%) of roughly 2,100 compounds were called active. Another 5% or so got no clear call; they are omitted.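 The calls were made as follows: active = fitted curve reaches 40% activation at or below the top valid concentration, in every replicate test; inconclusive = replicate tests disagree on the call; inactive = the rest, including activity in the opposite direction.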 A selection follows. Measured potencies and affinities stand elsewhere.

A short description of this assay: activators raising PGC1a acetylation in cells, dose response, cell-based, cherry-picked samples, set 6 (AID 720513).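 Also: cells made to overexpress flag tagged PGC1a plus GCN5 acetyltransferase by viral infection.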 Conditions: U2OS PGC1a acetylation AlphaLISA, overnight, 0 = neutral, -100 = inhibitor control; series mostly up to 19.5 µM. (In general: Bead proximity is the source of the signal in Alpha formats.)
Consider `CN(C)C(=O)c1ccc(-c2ccc([C@H]3[C@H]4CN(C(=O)CC5CC5)CC(=O)N4[C@H]3CO)cc2)cc1`, for which the compound was called inactive.

As for `O=C(CCN1CCc2ccccc2C(c2ccccc2)C1)c1ccc2c(c1)OCCO2` (stereo unspecified), the call was inactive.

Regarding `O=C(O)c1ccc2c(c1)OCCCO2`, the call was inactive.

With `CCC(C)NC(=O)c1ccc2c(SCC(=O)O)c3c(nc2c1)CCCC3` (stereo unspecified), the compound was classed as inactive.

With `COc1cccc(C(=O)CSc2nnc(CNS(=O)(=O)c3ccc(C)cc3)n2C)c1`, the compound was classed as inactive.

With `C[C@@H]1CN([C@@H](C)CO)C(=O)c2cc(NC(=O)CCCN(C)C)ccc2O[C@@H](C)CCCCO[C@@H]1CN(C)Cc1ccc(C(F)(F)F)cc1`, the outcome was inactive.

For `CC1=CC=CC2=NC(=O)CC(C)(C(=O)N(CC(=O)NC3CCCC3)c3ccccc3C)N12` (stereo unspecified), the compound was called inactive.

Turning to `Cn1c(=O)cc(OCCCC(=O)NC2CCCC2)c2ccccc21`, the compound was called inactive.

In the case of `c1nc(NC2CCCCCC2)c2[nH]cnc2n1`, the result was inactive.

Take `CCOc1cc(C)c(S(=O)(=O)N2CCCC2)cc1C`: the compound was classed as inactive.

`O=C(Nc1cccc(F)c1)C1CCN(S(=O)(=O)c2cccc3nonc23)CC1`: the call was inactive.

For `CCOc1ccc(S(N)(=O)=O)cc1-c1nc2c(C(C)(C)C)nn(C)c2c(=O)[nH]1`, the compound was classed as inactive.

In the case of `O=C(CC1CC1)N[C@@H]1CC[C@@H](CCNS(=O)(=O)c2ccc(Cl)cc2)O[C@@H]1CO`, the call was inactive.

`Cc1cccn2c(=O)c3cc(C(=O)NCc4ccco4)c(=N)n(CCc4ccccc4)c3nc12`: the result was inactive.

`O=C(NCc1ccco1)c1ccc(Cn2c(=O)c3ccccc3n(Cc3ccc(Cl)cc3)c2=O)cc1`: the compound was classed as inactive.

In the case of `COc1ccc(CCNC(=O)c2ccc(Cl)cc2)cc1`, the call was inactive.

As to `COc1ccc(S(=O)(=O)NCCC(=O)NCc2ccc(F)cc2)cc1`, the outcome was inactive.

On to `Cc1ccc(S(=O)(=O)N2CCCC(C(=O)NCCC3=CCCCC3)C2)cc1` (stereo unspecified), for which the compound was classed as inactive.

`COc1cccc(C(=O)NCCS(=O)(=O)N2CCN(C(=O)c3ccco3)CC2)c1`: the call was inactive.

On to `COc1ccc(CCNc2ccc(C(CC(N)=O)NC(=O)c3cc(C)cc(C)c3)cc2[N+](=O)[O-])cc1` (stereo unspecified), for which the result was inactive.

As for `CN(C[C@H]1N[C@@H](CO)[C@@H]1c1ccc(C2=CCCC2)cc1)C(=O)c1cccc(F)c1`, the result was inactive.

Take `Cc1ccsc1C(=O)Nc1cc(Cl)ccc1-n1cncn1`: the compound was called inactive.

Take `S=c1nc[nH]c2c1cnn2Cc1ccccc1`: the compound was classed as inactive.

Consider `CCCC[C@@]1(C2CCCC2)Cc2cc(OCC(=O)O)c(Cl)c(Cl)c2C1=O`, for which the outcome was inactive.

In the case of `COC(=O)c1nn(-c2ccccc2)ccc1=O`, the compound was classed as inactive.

As to `CC(=O)N1/C(=C/c2ccc(N(C)C)cc2)C(=O)c2ccccc21`, the call was inactive.

Consider `CC1CCCCC1NC(=O)C1CCN(C(=O)NC2CCCCC2)CC1` (stereo unspecified), for which the compound was called inactive.

As to `O=C1Nc2ccccc2N=C(c2ccccc2)C1N(Cc1ccc(F)cc1)C(=O)c1cccnc1` (stereo unspecified), the result was inactive.

In the case of `COc1ccc(NC(=O)/C(Cl)=C(/Cl)S(=O)(=O)Cc2ccccc2)cn1`, the result was inactive.

On to `O=C(NCc1ccc2c(c1)OCO2)c1nc(S(=O)(=O)Cc2ccccc2)ncc1Cl`, for which the result was inactive.

On to `N#CCSc1nnc(COc2ccc3ccccc3c2)o1`, for which the compound was called inactive.

On to `O=S(=O)(Nc1cccc(CCc2ccccn2)c1)c1ccc2ccccc2c1`, for which the compound was called inactive.

For the compound `C=C[C@H]1CN2CCC1C[C@H]2[C@H](O)c1ccnc2ccc(OC)cc12` (stereo partly specified), the result was inactive.

Consider `CN1/C(=C\C(=O)c2oc3ccccc3c2N)C(C)(C)c2ccccc21`, for which the compound was classed as inactive.

On to `COC(C[C@H]1O[C@@H]1[C@H](O)[C@H](C)OCc1ccccc1)OC`, for which the result was inactive.

On to `Cc1nc(Nc2ccc(S(N)(=O)=O)cc2)sc1C(=O)Nc1ccccc1`, for which the compound was called inactive.

Take `COc1ccc2[nH]c(C(=O)O)c(NC(=O)c3ccccc3[N+](=O)[O-])c2c1`: the compound was classed as inactive.

On to `C[C@@H]1CN([C@H](C)CO)C(=O)CCCn2cc(nn2)CO[C@@H]1CN(C)C(=O)NC1CCCC1`, for which the outcome was inactive.

Turning to `CC(=O)Nc1nc(C)c(Oc2ccc(Cl)cc2)c(=O)[nH]1`, the outcome was inactive.

For `CSc1nc2nccc(/C=C\c3ccccc3)n2n1`, the result was inactive.

On to `COC(=O)C(=Cc1ccc(OCc2ccc([N+](=O)[O-])cc2)c(OC)c1)C(=O)OC`, for which the compound was called inactive.

In the case of `COc1ccc(C(=O)OCC(=O)NCc2ccc3c(c2)OCO3)cc1[N+](=O)[O-]`, the call was inactive.

For `CCCn1c(SC(C)C(=O)NCC2CCCO2)nc2cc(Cl)ccc2c1=O` (stereo unspecified), the compound was called inactive.

As for `O=C(CSc1nc(O)cc(=O)n1-c1ccccc1)N1CCCCC1`, the call was inactive.

For the compound `C[C@@H]1CN([C@H](C)CO)S(=O)(=O)c2ccc(C3=CCCCC3)cc2O[C@H]1CN(C)Cc1ccccc1`, the compound was classed as inactive.

For `Oc1ccc(C2CNCCc3c2cc(O)c(O)c3Cl)cc1` (stereo unspecified), the result was inactive.

`COC(=O)C1CCN(Cc2nnc(-c3ccccc3)o2)CC1`: the call was inactive.

Turning to `Cc1nc2ccccc2c(=O)n1NC(=O)c1ccc(Cl)c([N+](=O)[O-])c1`, the result was inactive.

Regarding `Cc1ccc2nc(SCC(=O)Nc3ccc(F)cc3)nc(=O)n2c1`, the call was inactive.

As for `CC(C(=O)OCn1nnc2ccccc2c1=O)N1C(=O)c2ccccc2C1=O` (stereo unspecified), the call was inactive.

For the compound `O=C1C=CC2(C=C1)O[C@H](Cc1ccccc1)[C@@H](Cc1ccccc1)O2`, the result was inactive.

Regarding `CCOC(=O)C(CC)(CC)C(=O)/C=C/c1ccc(Br)cc1`, the call was inactive.

As for `CCOc1ccccc1CNC(=O)c1cc2oc3ccccc3c2n1C`, the compound was called inactive.

Regarding `CSCCC(NC(=O)c1ccc(Cl)cc1)C(=O)OCC(=O)Nc1cc(Cl)ccc1C` (stereo unspecified), the outcome was inactive.

Consider `Cc1cccc(NC(=O)CNC(=O)Cn2ncc(Cl)c(Cl)c2=O)c1C`, for which the compound was called inactive.

Take `CCOC(=O)c1cn(-c2ccccc2)nc1-c1cccnc1`: the compound was classed as inactive.

In the case of `COc1ccc2c([N+](=O)[O-])c(N3CCCC3)[nH]c2c1`, the call was inactive.

`COCCCNC1CS(=O)(=O)CC1O` (stereo unspecified): the call was inactive.

`O=C(c1ccc2ccccc2c1)N1CCCC1`: the outcome was inactive.

As for `COc1ccc(N(C)S(=O)(=O)c2cccc(C(=O)Nc3ccc(-n4cnnn4)cc3)c2)cc1`, the call was inactive.

Take `COc1ccc(CCNC(=O)C(=O)NCC2CCCO2)cc1OC` (stereo unspecified): the call was inactive.

Consider `COc1ccc(CCNC(=O)COC(=O)c2ccco2)cc1OC`, for which the outcome was inactive.

As to `CCC(C)NCCOCCOc1ccc(C)cc1OC` (stereo unspecified), the outcome was inactive.

On to `CCOC(=O)c1c(C)nc2sc3c(=O)n(-c4ccc(OC)cc4)cnc3c2c1-c1ccc(OC)cc1`, for which the outcome was inactive.

On to `C[C@H]1CN([C@@H](C)CO)C(=O)c2cc(C#Cc3ccccc3)cnc2O[C@H]1CN(C)C(=O)c1ccccn1`, for which the compound was called inactive.

With `CC1CN(C2CCN(C(=O)c3cccc(Cl)c3)CC2)CC(C)O1` (stereo unspecified), the compound was classed as inactive.

For `CCOC(=O)C1(CC2CCCCO2)CCN(C(=O)Nc2ccc(SC)cc2)CC1` (stereo unspecified), the compound was classed as inactive.

As to `O=C1c2ccccc2C(=O)N1c1ccc(Cc2ccncc2)cc1`, the outcome was inactive.

Consider `Cc1ccc(CCC(=O)Nc2ccc(Cl)cc2)o1`, for which the compound was called inactive.

Regarding `Cc1ccc(NC(=O)CC2=NC(=O)C(CC(=O)Nc3ccccc3F)S2)cc1` (stereo unspecified), the compound was called inactive.

In the case of `O=C(O)C1CCCN1S(=O)(=O)c1ccc(Br)s1` (stereo unspecified) (tested in a mixture with another compound), the compound was called inactive.

In the case of `COCCNC(=O)CCc1c(C)nc2c(c(C)nn2-c2ccc(C)c(C)c2)c1C`, the outcome was inactive.

In the case of `C[C@H](CO)N1C[C@H](C)[C@@H](CN(C)Cc2cccnc2)Oc2cc(C3=CCCC3)ccc2S1(=O)=O`, the call was inactive.

`Cc1cc(C)n(C(=O)c2ccc([N+](=O)[O-])cc2N)n1`: the compound was classed as inactive.

As for `COc1ccc(S(=O)(=O)Nc2ccccc2C)cc1C(=O)N1CCOCC1`, the compound was called inactive.

Consider `Cc1ccc(-c2cc(C(=O)N3CCOCC3)c3ccccc3n2)o1`, for which the outcome was inactive.

In the case of `O=C(N=Nc1c(O)[nH]c2ccccc12)c1cc(-c2cccs2)[nH]n1`, the call was inactive.

Turning to `COc1ccccc1NC(=O)/C=C1\SCC(=O)N1C`, the outcome was inactive.

Regarding `Oc1c(Cl)cc(CN2CCOCC2)c2cccnc12`, the result was inactive.

`COc1ccc2c3c([nH]c2c1)[C@H](CO)N(C(=O)c1ccncc1)CC31CN(C(=O)c2ccncc2)C1`: the compound was classed as inactive.

As for `Cc1nc(SCC(=O)NC2CCCC2)[nH]c(=O)c1C`, the result was inactive.

On to `Cc1ccc(Cl)c(Cn2cnc3c(cnn3C(C)(C)C)c2=O)c1F`, for which the outcome was inactive.

As for `C[C@H](CO)N1C[C@H](C)[C@@H](CN(C)C(=O)CCN2CCCCC2)Oc2ncc(C#Cc3ccccn3)cc2C1=O`, the outcome was inactive.

Take `Cn1nnnc1Sc1ncnc2scc(-c3cc4ccccc4o3)c12`: the compound was classed as inactive.

In the case of `Cc1ccc(N2C(=O)N(CC(=O)Nc3ccc(C)cc3[N+](=O)[O-])C(=O)C2C)cc1` (stereo unspecified), the result was inactive.

As for `CCc1ccc(NC(=O)Nc2ccncc2)cc1`, the call was inactive.

Consider `CC(C)(C)NC(=O)C(=O)NNC(=O)c1cccc([N+](=O)[O-])c1`, for which the call was inactive.

Regarding `CC(C)(C)c1ccc(OCC(=O)NNC(=O)Nc2ccccc2)cc1`, the call was inactive.

For `Cc1ccc(NC(=O)c2ccc(NCC3CCCO3)c([N+](=O)[O-])c2)cc1Cl` (stereo unspecified), the compound was called inactive.

Regarding `O=C(CC(CC(=O)c1ccc(Br)cc1)c1cccnc1)c1ccc(Br)cc1`, the compound was classed as inactive.

In the case of `N#CC1=C(N)Oc2n[nH]c(-c3ccccc3)c2C1c1ccncc1` (stereo unspecified), the compound was called inactive.

For `CN(CC(=O)NCC1CCCO1)S(=O)(=O)c1cc(Cl)ccc1Cl` (stereo unspecified), the result was inactive.

Consider `Cc1noc(C)c1CSc1nnc(-c2cccnc2)n1C1CCCCC1C` (stereo unspecified), for which the result was inactive.

For `C/C=C/c1ccc2c(c1)O[C@H](CN(C)C(=O)C1CC1)[C@H](C)CN([C@@H](C)CO)S2(=O)=O`, the result was inactive.

Regarding `CN(Cc1cnc2nc(N)nc(N)c2n1)c1ccc(C(=O)N[C@@H](CCC(=O)O)C(=O)O)cc1`, the outcome was inactive.

For `Cc1ccc(S(=O)(=O)C(C#N)c2nc3ccccc3nc2N2CCCC2)cc1` (stereo unspecified), the compound was classed as inactive.

Take `CCn1nnc(NC(=O)c2ccc(C(C)(C)C)cc2)n1`: the call was inactive.

Regarding `O=C(NCc1ccc2c(c1)OCO2)c1ccc(NC(=O)C2CCCO2)cc1` (stereo unspecified), the compound was classed as inactive.

For the compound `CC(C)(C)OC(=O)N1CCCC(C(=O)Nc2cccc(C(=O)NCc3ccccc3)c2)C1` (stereo unspecified), the result was inactive.

As for `O=C1NC(Nc2nccs2)(C(F)(F)F)C(=O)N1CCc1ccccc1` (stereo unspecified), the compound was called inactive.

On to `CC(C)CC(NC(=O)c1ccc(Cl)cc1)C(=O)OCC(=O)c1ccc2c(c1)NC(=O)CO2` (stereo unspecified), for which the outcome was inactive.

(Values after PubChem BioAssay AID720513 (Broad Institute, 2013).)
